From PubChem BioAssay AID1159580 (chemical genetic matrix, 2015)
In all, about 5,500 compounds went through this assay and about 2,000 (36%) were called active. Inconclusive results (about 18%) are left out. Cut-off read from the data, not from the text of the source: active = normalized growth mostly below about 0.91 (no sharp cut-off); inconclusive = no clear call, values can overlap the other calls; inactive = mostly above about 0.92. The list shows a part of the results.

Assay: chemical genetic growth profiling, strain panel (AID 1159580);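 note: tested at 20 µM; growth read once vehicle control cultures reached saturation at 30 °C; 1 = growth at the plate median or of vehicle wells; lower values mean less growth of the strain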
Conditions: growth OD

Measured: normalized growth

C=CCN1CC[C@]23c4c5ccc(O)c4OC2C(=O)CC[C@@]3(O)[C@H]1C5 (some centres not stated)
inactive: S. cerevisiae deletion strains, locus YJR075W, strain HOC1, stronger effect = lower value 1 | S. cerevisiae deletion strains, locus YKL009W, strain mrt4, stronger effect = lower value 0.977 | S. cerevisiae deletion strains, locus YKL068W, stronger effect = lower value 0.993 | S. cerevisiae deletion strains, locus YKL085W, strain MDH1 (second series), stronger effect = lower value 1 | S. cerevisiae deletion strains, locus YKL085W, strain MDH1, stronger effect = lower value 1 | S. cerevisiae deletion strains, locus YKL160W, strain elf1, stronger effect = lower value 0.975 | S. cerevisiae deletion strains, locus YKL190W, strain CNB1, stronger effect = lower value 1 | S. cerevisiae deletion strains, locus YKR001C, strain vps1, stronger effect = lower value 0.989 | S. cerevisiae deletion strains, locus YKR026C, strain gcn3, stronger effect = lower value 0.979 | S. cerevisiae deletion strains, locus YKR091W, strain srl3, stronger effect = lower value 0.973 | S. cerevisiae deletion strains, locus YLL001W, strain dnm1, stronger effect = lower value 0.983 | S. cerevisiae deletion strains, locus YLL026W, stronger effect = lower value 0.988 | S. cerevisiae deletion strains, locus YLL041C, strain sdh2, stronger effect = lower value 0.963 | S. cerevisiae deletion strains, locus YLR027C, strain aat2, stronger effect = lower value 0.976 | S. cerevisiae deletion strains, locus YLR039C, strain RIC1, stronger effect = lower value 1 | S. cerevisiae deletion strains, locus YLR058C, strain SHM2, stronger effect = lower value 1.01 | S. cerevisiae deletion strains, locus YLR102C, strain apc9, stronger effect = lower value 0.998 | S. cerevisiae deletion strains, locus YLR113W, strain HOG1, stronger effect = lower value 0.973 | S. cerevisiae deletion strains, locus YLR221C, strain rsa3, stronger effect = lower value 0.982 | S. cerevisiae deletion strains, locus YLR258W, strain gsy2, stronger effect = lower value 0.983 | S. cerevisiae deletion strains, locus YLR262C, strain YPT6 (second series), stronger effect = lower value 0.97 | S. cerevisiae deletion strains, locus YLR262C, strain YPT6, stronger effect = lower value 1.04 | S. cerevisiae deletion strains, locus YLR268W, strain sec22, stronger effect = lower value 1.04 | S. cerevisiae deletion strains, locus YLR320W, strain mms22, stronger effect = lower value 0.969 | S. cerevisiae deletion strains, locus YLR330W, strain CHS5, stronger effect = lower value 1.01 | S. cerevisiae deletion strains, locus YLR342W, strain FKS1 (second series), stronger effect = lower value 1.01 | S. cerevisiae deletion strains, locus YLR342W, strain FKS1, stronger effect = lower value 0.962 | S. cerevisiae deletion strains, locus YLR357W, strain rsc2, stronger effect = lower value 0.939 | S. cerevisiae deletion strains, locus YLR370C, strain arc18, stronger effect = lower value 0.973 | S. cerevisiae deletion strains, locus YLR371W, strain rom2, stronger effect = lower value 0.976 | S. cerevisiae deletion strains, locus YLR384C, strain iki3, stronger effect = lower value 0.963 | S. cerevisiae deletion strains, locus YLR418C, strain cdc73, stronger effect = lower value 0.999 | S. cerevisiae deletion strains, locus YML016C, strain PPZ1, stronger effect = lower value 1.01 | S. cerevisiae deletion strains, locus YML032C, strain rad52, stronger effect = lower value 1.02 | S. cerevisiae deletion strains, locus YML120C, strain ndi1, stronger effect = lower value 0.974 | S. cerevisiae deletion strains, locus YML124C, strain tub3, stronger effect = lower value 0.991 | S. cerevisiae deletion strains, locus YMR058W, strain fet3, stronger effect = lower value 0.98 | S. cerevisiae deletion strains, locus YMR078C, strain ctf18, stronger effect = lower value 1 | S. cerevisiae deletion strains, locus YMR125W, strain sto1, stronger effect = lower value 0.936 | S. cerevisiae deletion strains, locus YMR129W, stronger effect = lower value 0.954 | S. cerevisiae deletion strains, locus YMR205C, strain PFK2, stronger effect = lower value 0.979 | S. cerevisiae deletion strains, locus YMR223W, strain ubp8, stronger effect = lower value 0.99 | S. cerevisiae deletion strains, locus YMR231W, strain pep5, stronger effect = lower value 0.977 | S. cerevisiae deletion strains, locus YMR263W, strain SAP30, stronger effect = lower value 1.02 | S. cerevisiae deletion strains, locus YMR307W, strain GAS1, stronger effect = lower value 1.05 | S. cerevisiae deletion strains, locus YNL067W, strain RPL9B, stronger effect = lower value 1.02 | S. cerevisiae deletion strains, locus YNL071W, strain lat1, stronger effect = lower value 0.956 | S. cerevisiae deletion strains, locus YNL128W, strain TEP1, stronger effect = lower value 1.01 | S. cerevisiae deletion strains, locus YNL153C, strain GIM3, stronger effect = lower value 1.02 | S. cerevisiae deletion strains, locus YNL183C, strain NPR1, stronger effect = lower value 0.941 | S. cerevisiae deletion strains, locus YNL209W, strain ssb2, stronger effect = lower value 0.945 | S. cerevisiae deletion strains, locus YNL233W, strain BNI4, stronger effect = lower value 1.03 | S. cerevisiae deletion strains, locus YNL248C, strain rpa49, stronger effect = lower value 0.948 | S. cerevisiae deletion strains, locus YNL250W, strain rad50, stronger effect = lower value 0.988 | S. cerevisiae deletion strains, locus YNL271C, strain bni1, stronger effect = lower value 0.998 | S. cerevisiae deletion strains, locus YNL298W, strain CLA4, stronger effect = lower value 1.01 | S. cerevisiae deletion strains, locus YNL307C, strain MCK1, stronger effect = lower value 0.996 | S. cerevisiae deletion strains, locus YNL322C, strain KRE1 (second series), stronger effect = lower value 0.927 | S. cerevisiae deletion strains, locus YNL322C, strain KRE1, stronger effect = lower value 1 | S. cerevisiae deletion strains, locus YNR049C, strain mso1, stronger effect = lower value 0.973 | S. cerevisiae deletion strains, locus YNR052C, strain pop2, stronger effect = lower value 1 | S. cerevisiae deletion strains, locus YOL006C, strain TOP1, stronger effect = lower value 1.07 | S. cerevisiae deletion strains, locus YOL012C, strain htz1 0.779 | S. cerevisiae deletion strains, locus YOL147C, strain pex11, stronger effect = lower value 0.996 | S. cerevisiae deletion strains, locus YOR001W, strain rrp6, stronger effect = lower value 0.97 | S. cerevisiae deletion strains, locus YOR061W, strain CKA2, stronger effect = lower value 1.02 | S. cerevisiae deletion strains, locus YOR069W, strain VPS5, stronger effect = lower value 1.01 | S. cerevisiae deletion strains, locus YOR070C, strain gyp1, stronger effect = lower value 0.964 | S. cerevisiae deletion strains, locus YOR080W, strain dia2, stronger effect = lower value 0.969 | S. cerevisiae deletion strains, locus YOR083W, strain WHI5, stronger effect = lower value 0.979 | S. cerevisiae deletion strains, locus YOR106W, strain vam3, stronger effect = lower value 0.948 | S. cerevisiae deletion strains, locus YOR136W, strain idh2, stronger effect = lower value 0.995 | S. cerevisiae deletion strains, locus YOR144C, strain elg1, stronger effect = lower value 1 | S. cerevisiae deletion strains, locus YOR184W, strain ser1, stronger effect = lower value 0.998 | S. cerevisiae deletion strains, locus YOR231W, strain MKK1, stronger effect = lower value 0.994 | S. cerevisiae deletion strains, locus YOR265W, strain rbl2, stronger effect = lower value 0.983 | S. cerevisiae deletion strains, locus YOR270C, strain vph1, stronger effect = lower value 0.935 | S. cerevisiae deletion strains, locus YOR290C, strain snf2, stronger effect = lower value 0.968 | S. cerevisiae deletion strains, locus YOR316C, strain cot1, stronger effect = lower value 0.994 | S. cerevisiae deletion strains, locus YPL051W, strain arl3, stronger effect = lower value 0.983 | S. cerevisiae deletion strains, locus YPL055C, strain LGE1, stronger effect = lower value 1.01 | S. cerevisiae deletion strains, locus YPL078C, strain atp4, stronger effect = lower value 0.968 | S. cerevisiae deletion strains, locus YPL106C, strain sse1, stronger effect = lower value 0.957 | S. cerevisiae deletion strains, locus YPL240C, strain hsp82, stronger effect = lower value 0.965 | S. cerevisiae deletion strains, locus YPL241C, strain CIN2, stronger effect = lower value 1.01 | S. cerevisiae deletion strains, locus YPL256C, strain CLN2, stronger effect = lower value 0.979 | S. cerevisiae deletion strains, locus YPR119W, strain clb2, stronger effect = lower value 1 | S. cerevisiae deletion strains, locus YPR141C, strain kar3, stronger effect = lower value 0.996 | S. cerevisiae deletion strains, locus YPR163C, strain tif3, stronger effect = lower value 0.996 | S. cerevisiae deletion strains, locus YPR167C, strain met16, stronger effect = lower value 1 | S. cerevisiae deletion strains, strain wtn01, stronger effect = lower value 1.01 | S. cerevisiae strains, strain wild type, stronger effect = lower value 1.01
